APP transl inh = APP translation inhibition. 190,000 tested, 0.82% active. inhibition, % at 2 µM. SH-SY5Y APP 5'UTR-luciferase reporter, luminescence. AID 1285;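 active = inhibition above a set limit, derived from the sample mean plus 3 SD, cut at about 45% in these data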
KLF5 inhibitor = inhibitors of KLF5 expression | DLD-1 KLF5 promoter-luciferase reporter, luminescence | inhibition, % at 5 µM | 290,000 tested, 0.23% active;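 active = inhibition above a per-plate limit of that plate's mean compound inhibition plus 3 SD, cut at about 60% in these data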;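 note: 0% = DMSO wells and 100% = LY294002 at 200 µM; higher means less KLF5 promoter-driven luciferase light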
IEC-6 cytotox = IEC-6 cytotoxicity, counter-screen for KLF5 inhibitors. 290,000 tested, 0.78% active. inhibition, % at 5 µM. luminescence viability; in the data active = inhibition above about 22%;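 note: 0% = plate median of test compound wells and 100% = cytotoxic reference compound wells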
BaF3 tox = counter-screen for JAK2V617F inhibitors: parental Ba/F3 viability inhibitors; 220,000 tested, 1.1% active; inhibition, % at 5.6 µM; CellTiter-Glo ATP luminescence;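 active = inhibition above a per-campaign cutoff, the mean inhibition of all tested compounds plus 3 SD, cut at about 27% in these data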;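 note: 0% = DMSO wells and 100% = JAK Inhibitor I control wells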
Ba/F3 V617F tox = lowers viability of Ba/F3 cells expressing EpoR and JAK2V617F; ATP luminescence; inhibition, % at 5.6 µM; 220,000 tested, 1.1% active; AID 1446;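 active = inhibition above the campaign mean plus 3 SD over all tested compounds, cut at about 24% in these data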;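 note: cytokine-independent growth of Ba/F3 cells driven by EpoR plus mutant JAK2; 0% = DMSO-treated cells and 100% = JAK inhibitor I control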
Active calls of the source: *. An excerpt weighted towards active compounds, which were near 1.9% of everything screened.

For O=C(NN=C1CCCC1)c1n[nH]c2c1CCC2 the results were APP transl inh 94.0*, KLF5 inhibitor -20.6, IEC-6 cytotox -0.2, BaF3 tox 6.2 and Ba/F3 V617F tox 6.2.
For CC1(C)CC(=O)C(C(C2=C(O)CC(C)(C)CC2=O)c2ccc(O)c([N+](=O)[O-])c2)=C(O)C1 the results were APP transl inh -17.9, KLF5 inhibitor -19.0, IEC-6 cytotox -5.3, BaF3 tox 94.3* and Ba/F3 V617F tox 3.3.
O=C1N/C(=C/c2ccc(N3CCOCC3)o2)C(=O)N1c1ccccc1 was read as APP transl inh 54.0*, KLF5 inhibitor -11.6, IEC-6 cytotox -6.3, BaF3 tox -1.0 and Ba/F3 V617F tox 2.2.
For COc1cc(OC)c(C(=O)OCC(=O)N2CCOCC2)cc1OC the results were KLF5 inhibitor -22.8 and IEC-6 cytotox -4.8.
For O=C(CC(C(=O)N1CCc2ccccc21)n1ccnc1)NCC1CCCO1 (stereo unspecified) the results were APP transl inh -9.6, KLF5 inhibitor -29.6, IEC-6 cytotox -0.2, BaF3 tox 94.8* and Ba/F3 V617F tox 0.8.
`COc1cccc(-n2nc(C(N)=O)c(O)cc2=O)c1` gave APP transl inh -2.6, KLF5 inhibitor -18.3, IEC-6 cytotox -0.7, BaF3 tox 3.2 and Ba/F3 V617F tox 0.7.
COc1cc2c(cc1OC)C(c1ccc3c(c1)OCO3)C1=C(CC(C)(C)CC1=O)N2 (stereo unspecified) was read as APP transl inh 3.3, KLF5 inhibitor -27.9, IEC-6 cytotox -3.0, BaF3 tox 4.1 and Ba/F3 V617F tox 3.0.
For CN1CCN(NC(=O)c2ccc(Br)s2)CC1 the results were KLF5 inhibitor -7.5, IEC-6 cytotox -3.9, BaF3 tox -1.1 and Ba/F3 V617F tox -0.8.
COc1ccc(CCNc2nc(-c3sc(C)nc3C)cs2)cc1OC was read as APP transl inh 55.2*, KLF5 inhibitor -19.4, IEC-6 cytotox 1.1, BaF3 tox 3.6 and Ba/F3 V617F tox -0.6.
`COc1ccccc1-c1ccc(SCc2cccc(C)c2)nn1` gave APP transl inh -20.9, KLF5 inhibitor -17.6, IEC-6 cytotox 3.9, BaF3 tox 66.2* and Ba/F3 V617F tox 61.0*.
Cc1ccc(-c2cn(-c3ccc(OC(F)F)cc3)c3[n+]2CCCCC3)cc1 was read as KLF5 inhibitor -6.6, IEC-6 cytotox 16.5, BaF3 tox 73.1* and Ba/F3 V617F tox 77.8*.
For COc1cccc(COc2cc3ccccc3nc2C)c1 the results were APP transl inh -17.5, KLF5 inhibitor 35.7, IEC-6 cytotox 5.6, BaF3 tox 42.9* and Ba/F3 V617F tox 41.7*.
For Cc1ccccc1NS(=O)(=O)c1nnc(NC(=O)C(C)C)s1 the results were KLF5 inhibitor -11.7 and IEC-6 cytotox -3.3.
Screening CC(C)C(=O)N1CCN(c2ccc(NC(=O)c3ccc(Br)o3)cc2)CC1 returned APP transl inh -16.8, KLF5 inhibitor -32.9, IEC-6 cytotox 0.3, BaF3 tox 1.6 and Ba/F3 V617F tox -1.7.
Screening COc1ccccc1N1CCN(CCCn2c(=S)[nH]c3ccccc3c2=O)CC1 returned KLF5 inhibitor -23.9 and IEC-6 cytotox 7.7.
Screening Cc1ccc(C)c(S(=O)(=O)N2C(=S)NC(=O)C2CC(C)C)c1 (stereo unspecified) returned APP transl inh 76.9*, KLF5 inhibitor -26.4, IEC-6 cytotox 0.8, BaF3 tox 3.3 and Ba/F3 V617F tox -1.8.
`CC(C)(C)c1ccc(Oc2ccc(NC(=O)c3ccco3)cn2)cc1` gave KLF5 inhibitor -31.5, IEC-6 cytotox 13.4, BaF3 tox 72.3* and Ba/F3 V617F tox 79.5*.
Screening Cc1ccc(C2CC(C(F)(F)F)n3nc(C(=O)NCc4c(C)nn(C)c4C)c(Cl)c3N2)cc1 (stereo unspecified) returned APP transl inh -4.7, KLF5 inhibitor -11.3, IEC-6 cytotox 1.2, BaF3 tox 55.1* and Ba/F3 V617F tox 44.0*.
For FC(F)(F)c1ccccc1NC(=S)N/N=C1\CC2CC=CC12 (stereo unspecified) the results were APP transl inh 85.5*, KLF5 inhibitor -2.9, IEC-6 cytotox 0.2, BaF3 tox 11.1 and Ba/F3 V617F tox 4.4.
Screening N#Cc1c(-c2ccccc2)nc(-c2ccccc2)[nH]c1=O returned APP transl inh -1.2, KLF5 inhibitor -11.9, IEC-6 cytotox 2.6, BaF3 tox 7.1 and Ba/F3 V617F tox 6.2.
`COc1ccc(/C=c2/sc3n(c2=O)C(c2ccccc2OC)C2=C(N=3)c3ccccc3CC2)cc1O` (stereo unspecified) gave APP transl inh 84.2*, KLF5 inhibitor 6.4, IEC-6 cytotox -2.5, BaF3 tox 28.8* and Ba/F3 V617F tox 11.0.
`CCOC(=O)N1CCN(Cc2ccc3ccccc3c2)CC1` gave KLF5 inhibitor -37.9 and IEC-6 cytotox -14.8.

Bioassay records as filed in PubChem BioAssay.
